Holding throughout (set-up): scale not given: direction of the effect not stated beside the values
Assay [1] deals with Protein translocase subunit SecA (Escherichia coli (strain K12)) (UniProt P10408). The assay is described as follows: Assay to Identify E. coli SecA ATPase Inhibitors. Type of assay: functional. To be noted: 30 µM.
Assay [2] concerns the target T1, Ubiquitin-activating enzyme e1, putative (Leishmania donovani (strain BPK282A1)) (UniProt E9BSI1).
T1 sequence (whole entry): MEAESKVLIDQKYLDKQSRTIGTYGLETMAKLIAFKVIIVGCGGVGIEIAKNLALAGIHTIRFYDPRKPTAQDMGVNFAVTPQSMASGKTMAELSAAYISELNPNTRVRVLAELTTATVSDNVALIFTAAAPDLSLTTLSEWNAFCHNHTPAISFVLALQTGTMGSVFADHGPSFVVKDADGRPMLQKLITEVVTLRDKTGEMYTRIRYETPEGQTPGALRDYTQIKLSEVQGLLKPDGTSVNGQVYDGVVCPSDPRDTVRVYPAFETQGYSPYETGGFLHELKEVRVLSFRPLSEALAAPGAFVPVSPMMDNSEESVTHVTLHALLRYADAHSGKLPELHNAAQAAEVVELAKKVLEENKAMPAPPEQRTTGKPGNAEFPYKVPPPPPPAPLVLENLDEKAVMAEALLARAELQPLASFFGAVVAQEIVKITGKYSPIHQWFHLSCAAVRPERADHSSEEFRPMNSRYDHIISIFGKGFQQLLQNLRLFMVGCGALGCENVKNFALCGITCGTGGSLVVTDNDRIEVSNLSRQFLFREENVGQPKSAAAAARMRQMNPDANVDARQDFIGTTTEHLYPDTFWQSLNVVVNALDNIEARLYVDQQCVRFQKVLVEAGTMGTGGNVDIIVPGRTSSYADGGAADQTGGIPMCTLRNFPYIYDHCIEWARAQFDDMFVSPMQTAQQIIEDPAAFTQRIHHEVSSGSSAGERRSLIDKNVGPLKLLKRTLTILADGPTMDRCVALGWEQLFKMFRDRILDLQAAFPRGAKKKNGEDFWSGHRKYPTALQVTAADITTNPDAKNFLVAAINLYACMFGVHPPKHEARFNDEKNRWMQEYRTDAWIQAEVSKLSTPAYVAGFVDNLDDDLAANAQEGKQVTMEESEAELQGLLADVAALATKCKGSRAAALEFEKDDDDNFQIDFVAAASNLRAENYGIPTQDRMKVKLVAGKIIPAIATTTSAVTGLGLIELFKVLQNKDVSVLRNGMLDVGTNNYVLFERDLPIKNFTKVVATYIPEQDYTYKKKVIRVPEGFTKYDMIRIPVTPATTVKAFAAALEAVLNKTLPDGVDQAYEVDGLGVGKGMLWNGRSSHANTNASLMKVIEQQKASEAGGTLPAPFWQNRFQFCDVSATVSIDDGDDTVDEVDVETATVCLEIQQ
The experiment in a line: Leishmania donovani Ubiquitin Activating Enzyme (LdE1). Type of assay: functional. To be noted: 30 µM.

The target of assay [3] is AMP-activated protein kinase, AMPK (Homo sapiens) (UniProt P54646+O43741+P54619+Q9UGJ0+Q9Y478+Q13131+Q9UGI9). The assay is described as follows: AMP-dependent Kinase enzyme assay. An in vitro enzyme assay that detects ADP turnover that is directly proportional to AMPK activity. This uses naive AMPK that is activated during the assay with MK-8722. Type of assay: functional. To be noted: 30 µM.

Assay [4] concerns the target Sialic acid-binding Ig-like lectin 9 (Homo sapiens) (UniProt Q9Y336). The assay is described as follows: Hs-Siglec9 ALPHAscreen SOP 20170721. To be noted: 10 µM. On the technique in general: Alpha assays give light when donor and acceptor beads are brought close together.
The test system of another assay is Trypanosoma cruzi. The experiment in a line: Trypanosoma cruzi phosphomannomutase and mannose-1-phosphate guanylyltransferase assay. Type of assay: functional. To be noted: 10 µM.
Assay [5] addresses T2, Arginase-2, mitochondrial (Homo sapiens) (UniProt P78540).
T2 sequence (whole entry): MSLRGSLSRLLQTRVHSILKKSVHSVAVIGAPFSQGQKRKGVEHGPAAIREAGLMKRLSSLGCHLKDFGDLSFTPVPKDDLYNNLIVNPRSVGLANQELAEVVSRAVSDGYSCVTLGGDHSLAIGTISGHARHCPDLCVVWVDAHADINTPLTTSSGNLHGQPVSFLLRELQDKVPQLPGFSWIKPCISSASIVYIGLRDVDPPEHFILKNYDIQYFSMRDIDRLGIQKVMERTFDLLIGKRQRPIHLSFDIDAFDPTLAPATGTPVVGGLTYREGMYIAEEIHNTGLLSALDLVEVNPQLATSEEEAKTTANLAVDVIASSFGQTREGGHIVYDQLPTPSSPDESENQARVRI
The assay is described as follows: in vitro enzyme assay to detect the production of urea directly proportional to the activity of Arginase II. Also: in the data most compounds retested in dose-response had high values. To be noted: 33.3 µM. Type of assay: functional.

Assay [6] has as its target T3, Proteasome subunit beta (Trypanosoma cruzi) (UniProt O96673).
T3 sequence (whole entry): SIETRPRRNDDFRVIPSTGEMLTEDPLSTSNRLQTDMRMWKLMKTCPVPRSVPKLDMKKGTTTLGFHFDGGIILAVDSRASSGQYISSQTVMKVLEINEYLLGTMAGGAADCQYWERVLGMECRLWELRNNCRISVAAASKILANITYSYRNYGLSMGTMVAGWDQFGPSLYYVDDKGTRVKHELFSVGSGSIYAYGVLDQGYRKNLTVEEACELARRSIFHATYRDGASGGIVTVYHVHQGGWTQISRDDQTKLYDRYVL
The assay is described as follows: Trypanosoma cruzi proteasome chymotrypsin-like activity (TcProtChymo) assay. Also: in the data most compounds retested in dose-response had high values. Type of assay: functional. To be noted: 9.37 µM.

The species entered for a further assay is Homo sapiens. The assay is described as follows: To identify inhibition of the IFN signalling (Jak-Stat) pathway via expression of an eGFP reporter gene under the control of an IFN-stimulated response element (ISRE) containing MxA promoter. To be noted: 30 µM. Type of assay: functional. (A reporter such as luciferase makes a cellular process visible.)
Assay [7] addresses T4, Tyrosyl-tRNA synthetase, putative (Trypanosoma cruzi (strain CL Brener)) (UniProt Q4DSP6).
T4 sequence (whole entry): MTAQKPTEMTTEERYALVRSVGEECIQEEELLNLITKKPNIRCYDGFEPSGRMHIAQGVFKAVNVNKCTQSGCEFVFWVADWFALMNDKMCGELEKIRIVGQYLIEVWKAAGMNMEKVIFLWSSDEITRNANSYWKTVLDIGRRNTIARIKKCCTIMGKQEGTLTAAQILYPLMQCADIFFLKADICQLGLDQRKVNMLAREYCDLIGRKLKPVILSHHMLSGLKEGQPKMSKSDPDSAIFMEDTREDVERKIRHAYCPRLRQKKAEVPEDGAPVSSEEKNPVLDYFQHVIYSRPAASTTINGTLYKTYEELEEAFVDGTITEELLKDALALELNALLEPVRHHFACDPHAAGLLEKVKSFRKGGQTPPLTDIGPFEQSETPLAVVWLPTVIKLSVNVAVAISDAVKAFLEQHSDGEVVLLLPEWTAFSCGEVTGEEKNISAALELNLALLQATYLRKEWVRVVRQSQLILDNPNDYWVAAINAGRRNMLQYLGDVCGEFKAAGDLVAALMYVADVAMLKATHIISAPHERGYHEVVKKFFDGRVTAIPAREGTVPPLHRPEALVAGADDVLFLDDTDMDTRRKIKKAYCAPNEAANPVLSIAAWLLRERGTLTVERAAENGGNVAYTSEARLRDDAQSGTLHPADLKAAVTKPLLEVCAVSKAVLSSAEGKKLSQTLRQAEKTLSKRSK
The assay is described as follows: Trypanosoma cruzi tyrosyl tRNA synthetase (TcYRS) _High Tyrosine SOP. Also: in the data most compounds retested in dose-response had high values. Type of assay: functional. To be noted: 30 µM.

Assay [8] has as its target T4, Tyrosyl-tRNA synthetase, putative (Trypanosoma cruzi (strain CL Brener)). The assay is described as follows: Trypanosoma cruzi tyrosyl tRNA synthetase (TcYRS) SOP. Type of assay: functional. To be noted: 30 µM.
Assay [9] concerns the target Chromo domain-containing protein 1 (Saccharomyces cerevisiae (strain ATCC 204508 / S288c) (Baker's yeast)) (UniProt P32657). The experiment in a line: ScCHD-1 Enzyme Inhibition Assay. Also: in the data most compounds retested in dose-response had high values. Type of assay: functional. To be noted: 30 µM.

The record followed here is ChEMBL document CHEMBL3988442, “University of Dundee, Small-Polar-MMV Screening Library” (2021).

For some of these results: Entries with a potency or affinity are not part of this list.

Protein translocase subunit SecA (Escherichia coli (strain K12)), sequence (P10408 whole entry): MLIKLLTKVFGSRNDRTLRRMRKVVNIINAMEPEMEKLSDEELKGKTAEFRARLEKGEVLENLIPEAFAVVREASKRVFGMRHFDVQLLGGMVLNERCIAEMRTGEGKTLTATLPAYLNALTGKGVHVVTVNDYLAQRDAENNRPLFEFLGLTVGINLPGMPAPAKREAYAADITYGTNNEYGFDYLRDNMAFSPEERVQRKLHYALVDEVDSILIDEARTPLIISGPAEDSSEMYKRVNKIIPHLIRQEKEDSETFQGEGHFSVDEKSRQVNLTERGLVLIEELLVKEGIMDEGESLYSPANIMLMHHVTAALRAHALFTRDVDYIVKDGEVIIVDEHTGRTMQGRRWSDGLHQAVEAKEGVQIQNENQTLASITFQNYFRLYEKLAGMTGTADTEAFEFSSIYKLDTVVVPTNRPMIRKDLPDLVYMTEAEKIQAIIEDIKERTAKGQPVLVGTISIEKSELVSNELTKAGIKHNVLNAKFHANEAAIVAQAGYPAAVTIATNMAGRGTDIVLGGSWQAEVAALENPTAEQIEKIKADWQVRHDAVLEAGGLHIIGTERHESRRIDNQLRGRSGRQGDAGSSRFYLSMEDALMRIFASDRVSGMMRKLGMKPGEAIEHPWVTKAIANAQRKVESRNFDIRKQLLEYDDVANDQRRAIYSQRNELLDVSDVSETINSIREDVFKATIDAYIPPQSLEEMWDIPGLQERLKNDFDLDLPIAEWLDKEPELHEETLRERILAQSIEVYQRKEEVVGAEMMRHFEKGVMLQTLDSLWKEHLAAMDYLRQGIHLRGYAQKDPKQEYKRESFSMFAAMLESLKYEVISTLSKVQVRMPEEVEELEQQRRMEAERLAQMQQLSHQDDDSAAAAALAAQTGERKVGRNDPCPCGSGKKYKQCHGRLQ
Sialic acid-binding Ig-like lectin 9 (Homo sapiens), sequence (Q9Y336 whole entry): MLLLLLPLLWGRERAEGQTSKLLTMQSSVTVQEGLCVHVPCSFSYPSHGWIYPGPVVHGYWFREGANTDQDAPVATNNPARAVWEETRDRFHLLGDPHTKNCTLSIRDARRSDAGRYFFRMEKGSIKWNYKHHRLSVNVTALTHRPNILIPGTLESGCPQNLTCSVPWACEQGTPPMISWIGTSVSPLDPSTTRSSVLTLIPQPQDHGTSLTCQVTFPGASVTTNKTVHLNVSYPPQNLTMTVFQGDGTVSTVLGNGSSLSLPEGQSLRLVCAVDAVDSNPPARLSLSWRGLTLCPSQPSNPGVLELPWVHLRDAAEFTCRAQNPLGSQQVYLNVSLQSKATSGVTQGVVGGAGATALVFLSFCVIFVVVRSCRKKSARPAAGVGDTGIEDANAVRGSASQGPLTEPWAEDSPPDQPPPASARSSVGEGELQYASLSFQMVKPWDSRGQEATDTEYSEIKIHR
Chromo domain-containing protein 1 (Saccharomyces cerevisiae (strain ATCC 204508 / S288c) (Baker's yeast)), sequence (P32657 whole entry, the tested form may be a part): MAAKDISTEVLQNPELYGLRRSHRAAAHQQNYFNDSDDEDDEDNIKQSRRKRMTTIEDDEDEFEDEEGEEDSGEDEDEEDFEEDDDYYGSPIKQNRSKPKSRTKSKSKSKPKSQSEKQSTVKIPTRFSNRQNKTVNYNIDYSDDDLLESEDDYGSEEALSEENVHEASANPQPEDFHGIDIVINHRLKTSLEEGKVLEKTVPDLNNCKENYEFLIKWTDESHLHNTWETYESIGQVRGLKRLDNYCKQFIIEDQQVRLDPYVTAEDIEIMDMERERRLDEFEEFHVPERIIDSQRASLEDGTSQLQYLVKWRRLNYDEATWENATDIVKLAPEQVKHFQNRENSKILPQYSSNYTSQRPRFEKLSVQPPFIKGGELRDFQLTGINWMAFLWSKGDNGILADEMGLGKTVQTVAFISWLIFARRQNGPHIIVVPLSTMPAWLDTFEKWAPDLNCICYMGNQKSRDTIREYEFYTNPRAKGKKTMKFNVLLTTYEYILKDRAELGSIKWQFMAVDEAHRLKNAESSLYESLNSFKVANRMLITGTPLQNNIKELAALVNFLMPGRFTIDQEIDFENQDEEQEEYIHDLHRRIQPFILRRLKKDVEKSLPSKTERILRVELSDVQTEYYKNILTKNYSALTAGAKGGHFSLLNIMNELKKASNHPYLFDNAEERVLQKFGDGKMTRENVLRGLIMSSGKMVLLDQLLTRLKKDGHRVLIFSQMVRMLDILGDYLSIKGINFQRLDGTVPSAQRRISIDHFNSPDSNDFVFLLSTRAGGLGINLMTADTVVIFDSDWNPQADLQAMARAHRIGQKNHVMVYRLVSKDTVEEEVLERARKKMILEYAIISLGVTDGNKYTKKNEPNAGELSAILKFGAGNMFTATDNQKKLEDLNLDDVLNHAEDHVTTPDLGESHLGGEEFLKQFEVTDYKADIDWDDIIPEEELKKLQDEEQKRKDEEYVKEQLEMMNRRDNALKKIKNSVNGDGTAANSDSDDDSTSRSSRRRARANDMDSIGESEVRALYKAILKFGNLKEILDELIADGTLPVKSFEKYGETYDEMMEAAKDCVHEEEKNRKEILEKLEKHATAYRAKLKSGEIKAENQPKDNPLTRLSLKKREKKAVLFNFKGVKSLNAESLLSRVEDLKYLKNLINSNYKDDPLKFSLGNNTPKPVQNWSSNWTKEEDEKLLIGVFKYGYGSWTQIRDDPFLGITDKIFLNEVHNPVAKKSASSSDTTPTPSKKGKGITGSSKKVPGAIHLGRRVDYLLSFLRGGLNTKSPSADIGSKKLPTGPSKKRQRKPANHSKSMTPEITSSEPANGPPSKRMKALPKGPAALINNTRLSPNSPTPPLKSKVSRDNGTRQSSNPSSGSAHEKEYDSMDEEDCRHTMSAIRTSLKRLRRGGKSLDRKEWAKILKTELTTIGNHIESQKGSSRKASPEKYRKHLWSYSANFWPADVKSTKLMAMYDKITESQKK

As to `O=C([C@H]1C[C@H]2OCC[C@H]2N(CCc2ccccc2)C1)N1CCCCO1`, the Percent Effect was -4.49% in assay [1]; 5.41% in assay [2]; 7.77% in assay [3]; -1.67% in assay [4]; -0.0978% in the assay on Trypanosoma cruzi; 3.5% in [5]. For the same compound, the Percent Effect in assay [6] was 11.4%; in the assay listed under Homo sapiens it was -14.2%; in assay [7] it was 5.41%; in assay [8] it was 15.4%; in assay [9] it was 6.02%.

`CCCOc1cccc(CNC(=O)CN2CCN(C)CC2C)c1` (stereo unspecified): the Percent Effect was -1.3% in [1]; 13.5% in [2]; -7.22% in assay [3]; 15% in assay [4]; 1.02% with Trypanosoma cruzi; -6.47% in assay [5]. Moreover, the Percent Effect in [6] is 1.98%; in the assay listed under Homo sapiens, 14.1%; in assay [7], 3.96%; in assay [8] it was 15.8%; in [9], -9.26%.

In the case of `CC(O)CN1CCN(C(=O)CN(C)c2ccc(Cl)cn2)CC1` (stereo unspecified), the Percent Effect in [1] was -0.0278%; in [2], -2.7%; in assay [3] it was -4.09%; in assay [4] it was 7.01%; in the assay with Trypanosoma cruzi it was -1.93%; in [5] it was -2.38%. The Percent Effect in assay [6] was 14.8%; in the assay filed under Homo sapiens, 14.1%; in [7] it was 4.76%; in [8], 7.32%; in [9], -3.67%.

Take `Cc1ccc2c(c1)CN(C(=O)c1ccccc1F)C(CN(C)C)CO2` (stereo unspecified): the Percent Effect in assay [1] was -0.708%; in assay [2], 12.2%; in assay [3] it was 14.3%; in assay [4], -7.4%; in the assay on Trypanosoma cruzi, -5.73%; in assay [5], -4.41%. The Percent Effect in [6] was 11.7%; in the assay filed under Homo sapiens, 0.0165%; in assay [7], 1.07%; in assay [8] it was 3.9%; in assay [9], -10%.

For `CC(C)NC(=O)N1CCN(C(=O)N(C)C)CC2(CC(=O)N(C)C2)C1` (stereo unspecified), the Percent Effect was -3.05% in [1]; 13.5% in [2]; -4.22% in assay [3]; 1.04% in assay [4]; 1.56% with Trypanosoma cruzi; 6.25% in assay [5]. Besides, the Percent Effect is 18.5% in [6]; 7.62% in the assay filed under Homo sapiens; 8.91% in assay [7]; 13.4% in [8]; -7.18% in [9].

Regarding `CNC(=O)C1(c2cnccn2)CCCN1C(=O)c1ccn(C)n1` (stereo unspecified), the Percent Effect in assay [1] was -5.86%; in assay [2], 6.76%; in [3] it was 3.23%; in [4], -2.02%; in the assay with Trypanosoma cruzi, 0.593%; in assay [5] it was -1.16%. Besides, the Percent Effect in assay [6] was 1.4%; in the assay filed under Homo sapiens it was 7.86%; in assay [7] it was 4.3%; in [8], 74%; in [9], -22%.

`CCc1csc(C2CCCN(C(=O)C3=NN(CC)C(=O)CC3)C2)n1` (stereo unspecified): the Percent Effect in [1] was -3.73%; in [2], 7.79%; in assay [3], -3.68%; in assay [4] it was 5.23%; in the assay with Trypanosoma cruzi, 6.37%; in assay [5] it was 2.13%. Further, the Percent Effect was -5.07% in [6]; 11.1% in the assay listed under Homo sapiens; 4.85% in assay [7]; 12.2% in assay [8]; -7.52% in [9].

As for `CCOc1ncccc1NC(=O)N1CCCCCC1`, the Percent Effect is -4.07% in assay [1]; 5.41% in assay [2]; 0.669% in assay [3]; 8.62% in assay [4]; -0.836% with Trypanosoma cruzi; -1.29% in assay [5]. Moreover, the Percent Effect turned out to be 0.179% in assay [6]; 13.2% in the assay listed under Homo sapiens; 2.97% in assay [7]; 6.1% in [8]; 1.09% in assay [9].

Turning to `CCn1c(C)nnc1CN(C)C1CCN(CCCOC)C1` (stereo unspecified), the Percent Effect is -1.09% in [1]; 18.2% in assay [2]; -9.12% in [3]; 4.71% in [4]; 3.82% in the assay with Trypanosoma cruzi; 6.11% in assay [5]. Also, the Percent Effect was 11.7% in [6]; -2.93% in the assay filed under Homo sapiens; 7.62% in assay [7]; 25.9% in assay [8]; -10.1% in assay [9].

As to `O=C(CCc1cscn1)N1CCCC(n2ccnc2)C1` (stereo unspecified), the Percent Effect in assay [1] was -6.32%; in assay [2], 1.27%; in assay [3], 6.89%; in [4], -0.321%; in the assay on Trypanosoma cruzi, -2.36%; in assay [5], 0.645%. For the same compound, the Percent Effect in assay [6] was 0.343%; in the assay listed under Homo sapiens, -13.2%; in assay [7], 8.33%; in assay [8], 5.06%; in assay [9], -12.3%.

As to `CN(C)c1ccc(CC(=O)N[C@@H]2CCNC[C@H]2O)cc1`, the Percent Effect in [1] was -6.67%; in assay [2] it was 5.41%; in [3], -14.5%; in assay [4] it was 7.45%; with Trypanosoma cruzi, 2.05%; in assay [5], 0.744%. Also, the Percent Effect is -1.46% in assay [6]; -17.6% in the assay listed under Homo sapiens; 7.53% in [7]; 11.1% in [8]; -2.77% in assay [9].
